Most compounds without a hit are left out; they make up all but 12% or so of the library.
HP1b chromo inh: blocks HP1-beta chromodomain binding to methylated histone tails | AlphaScreen HP1-beta / biotin-H3K9me3 peptide binding | Potency, µM (series often up to 114 µM), inactives show top-dose activity change, negative = inhibition, usual class: inhibitors | 0.56% of 390,000 active; also: nearly all actives have a fitted effect of over 70% in size
Target sequence (P83916 whole entry, looked up): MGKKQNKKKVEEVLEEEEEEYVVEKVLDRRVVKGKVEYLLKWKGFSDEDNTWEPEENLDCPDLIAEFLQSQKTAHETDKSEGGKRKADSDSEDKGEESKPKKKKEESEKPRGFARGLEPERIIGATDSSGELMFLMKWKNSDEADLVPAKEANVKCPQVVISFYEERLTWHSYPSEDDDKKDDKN
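HP1-beta protein (50 nM final) preincubated 30 min at room temperature with biotinylated H3(1-18)K9me3 peptide (50 nM) in PBS pH 7.4, 0.01% Tween-20, then compound added for 30 min. AlphaScreen streptavidin donor/nickel chelate acceptor beads (10 ug/mL final), 30 min dark, luminescence read.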
G9a inh: blocks human histone lysine methyltransferase G9a | Q96KQ7 | 8.8% of 350,000 active | AID 504332 | G9a H3K9 monomethylation, AlphaScreen, 2 h | Potency, µM (top dose mostly 102 µM), without a hit: top-dose activity, negative = inhibition, actives largely listed as inhibitors; also: % is scaled to controls: 0 for no effect and ±100 for the full control effect; nearly all actives have a fitted effect of over 75% in size
Target sequence (Q96KQ7 913-1193 limits assumed): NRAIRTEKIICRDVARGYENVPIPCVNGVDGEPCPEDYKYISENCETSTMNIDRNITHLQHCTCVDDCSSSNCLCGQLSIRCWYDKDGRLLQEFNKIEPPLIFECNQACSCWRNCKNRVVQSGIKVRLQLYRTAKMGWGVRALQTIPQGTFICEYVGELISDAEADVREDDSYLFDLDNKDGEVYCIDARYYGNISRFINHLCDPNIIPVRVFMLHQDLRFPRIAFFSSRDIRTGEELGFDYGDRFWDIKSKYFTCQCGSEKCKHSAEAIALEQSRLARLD
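Readings reflect AlphaScreen signal from monomethyl-H3K9 antibody detection. HMT at 20 nM; substrate b-H3K9 500 nM; cofactor SAM 20 uM; 2 h RT reaction; compounds tested as titrations in qHTS with 15 min preincubation.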
BAZ2B inh: BAZ2B (human) inhibition. 4.4% of 360,000 active. Q9UIF8. Potency, µM (doses to about 114 µM), inactives show at the top dose activity change, negative = inhibition, actives largely listed as inhibitors. AID 504333. AlphaScreen BAZ2B-H3K14Ac peptide displacement; also: % is scaled to controls: 0 for no effect and ±100 for the full control effect; nearly all actives have a fitted effect of over 60% in size
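BAZ2B 50 nM plus b-H3(5-23)K14Ac 50 nM, PBS pH 7.4/0.01% Tween-20, 30 min RT; compound added (max 110 uM), 30 min RT; streptavidin donor/Ni-chelate acceptor beads 10 ug/mL final, 20 min dark; AlphaScreen read.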
Sfp PPTase inh: blocks B. subtilis Sfp PPTase activity. Q9F4F7. 3.5% of 310,000 active. Potency, µM, for the others: largest response in the series, negative = inhibition, most hits filed as inhibitors. Biochemical Sfp PPTase activity, qHTS;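 also: the enzyme is Sfp with the accession as filed and its product quenches rhodamine fluorescence; 0% = enzyme reaction without inhibitor and -100% = no enzyme wells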
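Step 1, compound plus 15 nM Sfp-PPTase, 15 min, room temperature. Step 2, add rhodamine-CoA (5 uM) and BHQ-2-YbbR (12.5 uM). Step 3, read 525/598 nm fluorescence at 0 and 30 min.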
L3MBTL1 inh: L3MBTL1 (human) inhibition; Q9Y468; AlphaScreen L3MBTL1–H3K9me1 peptide binding; Potency, µM (top dose mostly 57.1 µM), for inactives: at the highest dose activity, negative = inhibition, hits mostly inhibitors; 0.66% of 230,000 active; also: % is scaled to controls: 0 for no effect and ±100 for the full control effect; nearly all actives have a fitted effect of over 60% in size
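Displacement of a biotinylated histone H3(1-15) peptide monomethylated at Lys9 (75 nM) from L3MBTL1 (50 nM) was measured by AlphaScreen after a 30 min room-temperature compound incubation; cefsulodin titration served as intraplate control.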
JMJD2A Tudor inh: inhibitors of human JMJD2A Tudor domain; AlphaScreen JMJD2A-Tudor / H3K4me3 peptide binding; 4.4% of 390,000 active; O75164; Potency, µM (titrated, usually from 114 µM), inactives show top-dose activity change, negative = inhibition, most hits filed as inhibitors; AID 504339; also: % is scaled to controls: 0 for no effect and ±100 for the full control effect; nearly all actives have a fitted effect of over 50% in size
Starred values were filed as active, the others as inactive; ? = inconclusive; . = no result given; [ ] = remark or other dose. Calls follow the shape of the dose curve; as a rule, active = well fitted curve in the direction sought with a large enough effect; inconclusive = small, poorly fitted or top-dose-only effect, or another doubt; inactive = no such curve, though single readings can be large; an effect the other way counts as inactive or inconclusive. Potency is read from the fitted curve at half-maximal effect.

SMILES	HP1b chromo inh	G9a inh	BAZ2B inh	Sfp PPTase inh	L3MBTL1 inh	JMJD2A Tudor inh
Cn1ncc(S(=O)(=O)Cc2ccccc2)c(Br)c1=O	.	1.5µM*	.	.	.	.
Cc1ccc(-c2noc(CN3CCN(C(c4ccccc4)c4ccccc4)CC3)n2)cc1	28%	-42%	-4%	-7%	-8%	-15%
O=C(O)CCCN1C(=O)/C(=C/c2cn(-c3ccccc3)nc2-c2cccs2)SC1=S	?	?	45µM*	-29%	.	14µM*
CCc1ccc(NC(=O)C(=O)NCCc2csc(-c3ccc(C(F)(F)F)cc3)n2)cc1	49%[57 µM]	19%[59 µM]	41%	.	.	-3%
CCN(CC)C(=O)c1[nH]cnc1C(=O)Nc1ccc(OC)cc1	18%	-1%[59 µM]	-38%	5%	.	-9%
O=C1COc2ccc(-c3cc(-c4ccccc4)c4c(n3)-c3cc(Cl)ccc3OC4)cc2N1	16%	6%[59 µM]	-16%	.	.	-10%
CN1CCN(/N=C/c2ccc(Cl)c(Cl)c2)CC1	-11%	?	?	-12%	-2%	?
COc1ccc(S(=O)(=O)N2CCN(C(=S)Nc3ccc(S(N)(=O)=O)cc3)CC2)cc1	11%	79µM*	-27%	8%	.	-22%
c1ccc(-c2n[nH]c(-c3ccccn3)n2)cc1	37%	?	8.9µM*	12%	.	?
CC1=C(C(=O)Nc2ccccc2C)C(c2cccnc2)n2nc(CCCO)nc2N1 (centres undefined)	43%	-1%[59 µM]	7%	9%	-20%[11.4 µM]	9%
CC1(C)Cc2c(sc3c2c(=N)n(Cc2ccco2)c(=O)n3Cc2ccc(Cl)cc2)CO1	-1%	?	.	-13%	-8%	-25%
CCn1cc(C(=S)N2CCC(C(N)=O)CC2)c2ccccc21	42%	?	-21%	8%	-2%	-4%
c1ccc(N2CCCCC2)c(Nc2nc3ccccc3n3cnnc23)c1	39%	37%	2%	26%	5%	0%
CCOC(=O)C1CCN(c2nc(-c3ccc(C)cc3)nc3ccccc23)CC1	79%	17%	0%	-12%	.	49%
Cc1cc(C)n(C(=O)/C(C#N)=N\Nc2ccccc2[N+](=O)[O-])n1	12%	-8%	-34%	19%	-7%	-7%
COc1ccc(-c2ccc(C)cc2)cc1C1C2C=CCC(C)C2C(=O)N1Cc1ccccc1 (centres undefined)	26%	.	.	-4%	.	-17%
COc1cccc(OC)c1OCCCCCc1c(C)n[nH]c1C	33%	50µM*	-8%	7%	3%	-4%
CC(=NNC(=O)c1cccc(S(=O)(=O)N2CCOCC2)c1)c1ccccc1	39%	.	.	.	-2%	1%
COc1cc(/C=C2\SC(=S)N(NC(=O)c3cccnc3)C2=O)ccc1O	-19%	?	45µM*	8%	.	-16%
COc1ccccc1NC(=O)CSc1ccc(-c2ccccn2)nn1	23%	3%	3.2µM*	-8%	.	3.5µM*
CCCCOc1ccc(C(=O)N/C(=C/C=C/c2ccccc2)C(=O)O)cc1	20%	50µM*	?	-11%	-6%	-24%
Cc1ccc(C(=O)N/C(=C/c2ccco2)C(=O)N2CCCCCC2)cc1	-20%	71µM*	-8%	-5%	.	-31%
CCN1CCN(c2c(/C=C3\SC(=S)N(Cc4ccco4)C3=O)c(C)c(C#N)c(=O)n2C)CC1	-4%	22µM*	-26%	25µM*	.	?
O=C(NCCN1C(=O)S/C(=C\c2ccccc2F)C1=O)C1CCCN1C(=O)c1cccs1 (centres undefined)	6%	?	-10%	-15%	-1%	-29%
COc1ccc(CNc2ncnc3c2[nH]c2ccccc23)cc1	-9%	50µM*	-22%	-24%	-19%	?
COCCSc1ccccc1C(=O)Nc1nnc(C)s1	15%	?	12%	-1%	7%	-3%
NC(=O)Cn1nc([N+](=O)[O-])nc1Oc1ccccc1F	26%	-3%	-10%	20%	13%	-4%
